Assay outcomes deposited in PubChem BioAssay by National Center for Advancing Translational Sciences (NCATS).
NS1 inh = blocks influenza NS1 protein function | 0.4% of 270,000 active | AID 2326 | Potency, µM (top dose mostly 46.1 µM), for inactives: at the top dose activity, positive = more growth; calls by dose curve; also: potency is read from the fitted curve at half-maximal effect; actives are rising curves; nearly all actives have a fitted effect of over 50% in size
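A cell-based growth assay was used: compounds that relieve NS1-induced slow growth of budding yeast raise OD600. Assay medium was yeast nitrogen base with ammonium sulphate and -URA supplement, pH 6.0, with 2% galactose.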
Pf growth 96h = inhibits malaria parasite growth, 96 h; 6.9% of 320,000 active; AID 504834; P. falciparum luciferase reporter growth, 96 h; Potency, µM (highest dose often 28.7 µM), for the others: top-dose activity change, negative = inhibition, hits mostly inhibitors; also: potency is read from the fitted curve at half-maximal effect; % is scaled to controls: 0 for no effect and ±100 for the full control effect
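Readout is luminescence from an integrated firefly luciferase in P. falciparum. Red cells, 2% hematocrit and 0.05% parasitemia final, were cultured with compound through two parasite generations (96 hours) at 37 C, 5% CO2.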
Pf growth 48h = P. falciparum growth inhibition at 48 hours (one generation); P. falciparum luciferase growth in erythrocytes, 48 h; Potency, µM (series often up to 28.7 µM), inactives show at the top dose activity change, negative = inhibition, hits mostly inhibitors; 5.9% of 310,000 active; also: potency is read from the fitted curve at half-maximal effect; % is scaled to controls: 0 for no effect and ±100 for the full control effect
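Luciferase-expressing parasites in RBCs, 2% Hct / 0.1% parasitemia final; RPMI 1640 + 0.5% Albumax; 37 C, 5% CO2, one generation; luminescence read-out, lower signal = inhibition.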
Shiga toxin inh = Shiga toxin inhibition | Vero cells, Shiga toxin protein synthesis inhibition reporter | inhibition, % at 38.7 µM | 9.2% of 290,000 active; in the data active = inhibition mostly above about 28%, no sharp cut-off; inactive = mostly below about 43%; also: 0% is about no effect
Cycloheximide cs = counter-screen for Shiga toxin inhibitors: cycloheximide protein synthesis inhibition; cell reporter, cycloheximide protein synthesis inhibition counterscreen; max response, %; 12% of 300,000 active; in the data active = max response mostly above about 13%, no sharp cut-off; inactive = mostly below about 14%; also: read at 38.3 µM for the half of the compounds with a filed dose; 0% is about no effect
FBPA Giardia inh = Giardia lamblia aldolase inhibition. Potency, µM (titrated, usually from 59.6 µM), for the others: top-dose activity, negative = inhibition, usual class: inhibitors. purified Giardia FBPA. A8B2U2. AID 2451. 0.71% of 290,000 active; also: potency is read from the fitted curve at half-maximal effect; % is scaled to controls: 0 for no effect and ±100 for the full control effect; nearly all actives have a fitted effect of over 55% in size
Target sequence (A8B2U2 whole entry, looked up): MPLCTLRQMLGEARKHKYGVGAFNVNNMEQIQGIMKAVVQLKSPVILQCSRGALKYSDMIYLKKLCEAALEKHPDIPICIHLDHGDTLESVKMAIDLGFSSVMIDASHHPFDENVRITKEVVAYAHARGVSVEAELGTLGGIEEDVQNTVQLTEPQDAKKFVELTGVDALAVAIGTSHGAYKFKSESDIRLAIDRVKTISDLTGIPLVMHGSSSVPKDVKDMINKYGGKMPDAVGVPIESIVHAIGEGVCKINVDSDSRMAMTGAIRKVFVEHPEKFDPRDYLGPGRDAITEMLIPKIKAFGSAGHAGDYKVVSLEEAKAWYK
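40 nM FBPA preincubated 10 min at RT with compound (up to 57.5 uM final), then substrate plus GAPDH/TPI/NAD/arsenate coupling and diaphorase/resazurin added. Fluorescence read after 20 min at RT, 525/598 nm.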
* = called active by the depositor; [ ] = dose if it differs, or a comment. Sampled rows, rich in hits. Any-hit rate of the full collection: about 21%. Unless noted, calls follow the shape of the dose curve; as a rule, active = well fitted curve in the direction sought with a large enough effect; inconclusive = small, poorly fitted or top-dose-only effect, or another doubt; inactive = no such curve, though single readings can be large; an effect the other way counts as inactive or inconclusive.

`CC1Cc2cc(S(=O)(=O)N3CCCCC3)ccc2N1C(=O)C1CCC1` (stereo unspecified) gave NS1 inh -3%, Pf growth 96h inconclusive, Pf growth 48h inconclusive, Shiga toxin inh 4, Cycloheximide cs 5 and FBPA Giardia inh -2%.
Screening Cc1cc(C(=O)N2CC=C(c3ccccc3)CC2)c2ccccc2n1 returned Pf growth 96h -1% and Pf growth 48h inconclusive.
For COc1ccc(N2CCN(C(=O)C(=O)c3cn(CC(=O)N4CCCCCC4)c4ccccc34)CC2)cc1 the results were NS1 inh 0%, Pf growth 96h 10µM*, Pf growth 48h inconclusive, Shiga toxin inh -1 and Cycloheximide cs -2.
CC(C)(C)C(=O)Nc1ccc(C(=O)Nc2cccnc2)cc1 was read as NS1 inh 1%, Pf growth 96h 154%, Shiga toxin inh 52, Cycloheximide cs 43* and FBPA Giardia inh 1%.
COCCCn1c(SC(C)C(=O)NC2CC2)nc2ccccc2c1=O (stereo unspecified) was read as Pf growth 96h inconclusive and Pf growth 48h -2%.
For COc1ccc([N+](=O)[O-])cc1/C=N/NC(=O)CNC(=O)c1cccc(F)c1 the results were NS1 inh -10%, Pf growth 96h 1.9µM*, Pf growth 48h 26%, Shiga toxin inh -12, Cycloheximide cs -2 and FBPA Giardia inh inconclusive.
`CCn1ccnc1CN(C)Cc1nc(CCC(C)C)no1` gave NS1 inh 0%, Pf growth 96h inconclusive, Pf growth 48h -13%, Shiga toxin inh 37, Cycloheximide cs 23 and FBPA Giardia inh 2%.
`O=C(Cn1cnc2ccccc2c1=O)c1ccc2c(c1)OCCO2` gave NS1 inh -66%, Pf growth 96h inactive, Pf growth 48h 200%, Shiga toxin inh 70*, Cycloheximide cs 50* and FBPA Giardia inh 11%.
CC(C)CCn1cnc2c(NCc3ccccc3)ncnc21 was read as NS1 inh -9%, Pf growth 96h -29%, Shiga toxin inh 37, Cycloheximide cs 29* and FBPA Giardia inh 4%.
Screening O=C(c1cc2c(s1)CCCC2)n1cccn1 returned NS1 inh -46%, Pf growth 96h 37%, Pf growth 48h 18%, Shiga toxin inh 9, Cycloheximide cs 18* and FBPA Giardia inh 3%.
Screening O=C(Nc1ccccc1N1CCOCC1)c1cc(-c2ccncc2)nc2ccccc12 returned Pf growth 96h 8.3µM*, Pf growth 48h inconclusive, Shiga toxin inh 29, Cycloheximide cs 1 and FBPA Giardia inh 0%.
For COc1ccccc1NC(=O)CSc1nncn1-c1cccnc1 the results were NS1 inh -1%, Pf growth 96h -10%, Pf growth 48h 3%, Shiga toxin inh 24, Cycloheximide cs 1 and FBPA Giardia inh 0%.
NC(=O)c1c(NC(=S)Nc2ccc(F)cc2)sc2c1CCCC2 was read as NS1 inh 0%, Pf growth 96h 3%, Pf growth 48h 17%, Shiga toxin inh 40, Cycloheximide cs 18* and FBPA Giardia inh -26%.
COC(=O)C1=C(C(=O)OC)[C@@H]2N(C)c3ccc(OC)cc3[C@@]23C[C@@H](C(=O)OC)N(S(=O)(=O)c2ccc4c(c2)OCCN4C)C3=N1 was read as FBPA Giardia inh -4%[12.9 µM].
For Cc1ccc(S(=O)(=O)N2CCOCC2)cc1C(=O)N1CCN(c2ncccn2)CC1 the results were Pf growth 96h -2% and Pf growth 48h 18%.
Screening CC(=O)Nc1ccc(OC(=O)c2cc3cc(Br)cc(Br)c3oc2=O)cc1 returned NS1 inh -22%, Pf growth 96h 13%, Pf growth 48h -18%, Shiga toxin inh 11, Cycloheximide cs 2 and FBPA Giardia inh 6%.
`c1nc(N2CCNCC2)c2cc(-c3ccc4c(c3)OCO4)ccc2n1` gave FBPA Giardia inh -15%.
Screening Cn1c(C(=O)N2CCc3ccccc3C2)cc2oc3ccccc3c21 returned NS1 inh -23%, Pf growth 96h 12%, Pf growth 48h 107%, Shiga toxin inh 61*, Cycloheximide cs 38* and FBPA Giardia inh -1%.
Screening COc1ccc(C(=O)Nc2ccc(NC(C)=O)cc2)cc1S(=O)(=O)N(C)Cc1ccccc1 returned Pf growth 96h 4.7µM* and Pf growth 48h inconclusive.
`CCOc1ccc(CCNC(=O)c2cc(C)on2)cc1OCC` gave NS1 inh -1%, Pf growth 96h inconclusive, Pf growth 48h 10µM*, Shiga toxin inh -14 and Cycloheximide cs 9.
`Cc1ccc(NC(=O)N(Cc2ccco2)C(C)c2ccco2)cc1C` (stereo unspecified) gave NS1 inh -61%, Pf growth 96h inconclusive, Pf growth 48h inconclusive, Shiga toxin inh -14, Cycloheximide cs 10* and FBPA Giardia inh 1%.
Screening Fc1c(F)c(F)c(/C=N/NC(=S)Nc2cccnc2)c(F)c1F returned NS1 inh 8%, Pf growth 96h inconclusive, Pf growth 48h inconclusive, Shiga toxin inh -11, Cycloheximide cs -2 and FBPA Giardia inh 2%.
O=C(CN1CCc2ccccc2C1)Nc1ccccc1C(=O)NC1CC1 was read as Pf growth 96h inconclusive and Pf growth 48h -26%.
`Cc1ccc(NC(=O)CSc2ncccn2)cc1F` gave Pf growth 96h 48%, Pf growth 48h 83%, Shiga toxin inh 64*, Cycloheximide cs 46* and FBPA Giardia inh 0%.
Screening O=C(NCC(c1cccs1)N1CCOCC1)c1cc(S(=O)(=O)N2CCOCC2)ccc1F (stereo unspecified) returned Pf growth 96h 5% and Pf growth 48h -3%.
CCCOc1ccc(-c2cn3ccccc3n2)cc1[N+](=O)[O-] was read as NS1 inh 3%, Pf growth 96h 491%, Pf growth 48h 144%, Shiga toxin inh active, Cycloheximide cs 134* and FBPA Giardia inh -14%.
CC(=N)c1c(O)c2ccccc2oc1=O was read as NS1 inh -65%, Pf growth 96h 44%, Pf growth 48h 53%, Shiga toxin inh 53*, Cycloheximide cs 26* and FBPA Giardia inh 2%.
`CC1(C(=O)OCC(=O)Nc2ccccc2)CC1(Cl)Cl` (stereo unspecified) gave Pf growth 96h 52%, Pf growth 48h 28%, Shiga toxin inh 67*, Cycloheximide cs 34* and FBPA Giardia inh -4%.
For CC(C#Cc1c([C@@H](C)Oc2ccccc2)nnn1Cc1ccccc1)Oc1ccccc1 (stereo partly specified) the results were NS1 inh 0%, Pf growth 96h 9.3µM*, Pf growth 48h 12µM*, Shiga toxin inh -3, Cycloheximide cs 9 and FBPA Giardia inh -5%.
